The list shows a part of the results. A number with no mark means an inactive call. The source made the active and inactive calls.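 Rule for the calls, unless noted: active = mean inhibition across triplicate wells above the cutoff set by the earlier primary insulin-degrading enzyme screen (cut at about 16% in these data); inactive = the rest.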
Tests used:
[1] = molecular target: Insulin-degrading enzyme (Homo sapiens) (UniProt P14735); experiment: human IDE inhibitors in live cells, confirmation, fluorescence polarization, HEK cells, FAbetaB substrate (AID 435028); conditions: FAbetaB cleavage, at 5.59 µM, stronger effect = higher value;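 note: 0% = DMSO wells and 100% = 60 µM reference IDE inhibitor Ii1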
Insulin-degrading enzyme (Homo sapiens), sequence (P14735 whole entry, looked up): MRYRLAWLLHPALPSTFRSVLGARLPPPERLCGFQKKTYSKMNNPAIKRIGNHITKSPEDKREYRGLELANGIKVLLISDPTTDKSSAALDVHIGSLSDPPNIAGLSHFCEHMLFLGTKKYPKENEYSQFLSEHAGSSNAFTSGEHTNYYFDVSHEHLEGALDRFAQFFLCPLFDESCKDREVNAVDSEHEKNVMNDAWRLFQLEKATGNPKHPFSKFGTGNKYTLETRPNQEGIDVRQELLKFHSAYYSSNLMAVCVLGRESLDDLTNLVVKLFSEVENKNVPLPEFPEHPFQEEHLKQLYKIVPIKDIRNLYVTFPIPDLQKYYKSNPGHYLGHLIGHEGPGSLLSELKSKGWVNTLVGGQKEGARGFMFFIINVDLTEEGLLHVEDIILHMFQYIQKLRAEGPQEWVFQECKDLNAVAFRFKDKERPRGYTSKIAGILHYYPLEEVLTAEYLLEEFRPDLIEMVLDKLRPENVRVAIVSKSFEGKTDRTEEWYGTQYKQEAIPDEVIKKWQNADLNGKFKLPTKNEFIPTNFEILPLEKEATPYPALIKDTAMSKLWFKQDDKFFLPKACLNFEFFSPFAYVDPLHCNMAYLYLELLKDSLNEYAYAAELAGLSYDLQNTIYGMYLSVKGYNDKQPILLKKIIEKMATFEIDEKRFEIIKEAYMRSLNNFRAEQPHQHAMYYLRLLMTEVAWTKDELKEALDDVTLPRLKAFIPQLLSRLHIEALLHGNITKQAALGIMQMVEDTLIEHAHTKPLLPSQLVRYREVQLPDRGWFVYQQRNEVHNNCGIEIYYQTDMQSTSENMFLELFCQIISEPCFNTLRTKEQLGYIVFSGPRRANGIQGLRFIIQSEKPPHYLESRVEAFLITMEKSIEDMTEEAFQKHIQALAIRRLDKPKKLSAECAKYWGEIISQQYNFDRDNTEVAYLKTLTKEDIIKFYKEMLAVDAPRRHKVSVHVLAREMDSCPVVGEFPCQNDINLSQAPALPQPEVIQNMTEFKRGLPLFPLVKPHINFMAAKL

[2] = cytotoxicity in HEK cells, cytotoxicity control for IDE inhibitor project, cell-based, luminescence (AID 449730; in the data active = inhibition above about 22%;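 note: 0% = vehicle wells and 100% = reference cytotoxic drug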); conditions: HEK293 cytotoxicity, ATP luminescence; at 5.59 µM; stronger effect = higher value
[3] = molecular target: Oxytocin receptor (Homo sapiens) (UniProt P30559); experiment: human OXTR agonists, confirmation, fluorescence, CHO-OTR cells, triplicate (AID 434963;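 active = mean activation above about 20% derived from the earlier single-dose screen, limit read from the data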;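 note: peak over minimum fluorescence ratio per well during a 100 second FLIPR read; 0% = DMSO alone and 100% = oxytocin high control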); conditions: Fluo-8 calcium fluorescence, agonist, at 3 µM, stronger effect = higher value
Oxytocin receptor (Homo sapiens), sequence (P30559 whole entry, looked up): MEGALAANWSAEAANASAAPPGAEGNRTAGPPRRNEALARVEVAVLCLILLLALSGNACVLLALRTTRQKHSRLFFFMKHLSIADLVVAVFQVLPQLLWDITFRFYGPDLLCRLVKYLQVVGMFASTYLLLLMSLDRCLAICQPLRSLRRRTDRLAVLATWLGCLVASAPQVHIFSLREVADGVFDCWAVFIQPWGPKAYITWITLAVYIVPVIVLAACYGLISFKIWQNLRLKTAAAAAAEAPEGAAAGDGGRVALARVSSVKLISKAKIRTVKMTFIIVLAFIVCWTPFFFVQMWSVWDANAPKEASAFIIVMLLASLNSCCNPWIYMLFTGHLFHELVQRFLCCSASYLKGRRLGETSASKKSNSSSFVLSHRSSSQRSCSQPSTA

[4] = molecular target: Vasopressin V1a receptor (Homo sapiens) (UniProt P37288); experiment: V1a receptor agonists, calcium signal, counter-screen for OXTR agonist project, triplicate, fluorescence, CHO-V1R cells (AID 434991;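 active = mean activation over triplicate exceeds the hit threshold set in the earlier primary screen, cut at about 20% in these data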;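 note: peak over basal fluorescence ratio within a 100 second read; 0% = DMSO alone and 100% = 3 nM vasopressin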); conditions: Fluo-8 calcium fluorescence, at 3 µM, stronger effect = higher value
Vasopressin V1a receptor (Homo sapiens), sequence (P37288 whole entry, looked up): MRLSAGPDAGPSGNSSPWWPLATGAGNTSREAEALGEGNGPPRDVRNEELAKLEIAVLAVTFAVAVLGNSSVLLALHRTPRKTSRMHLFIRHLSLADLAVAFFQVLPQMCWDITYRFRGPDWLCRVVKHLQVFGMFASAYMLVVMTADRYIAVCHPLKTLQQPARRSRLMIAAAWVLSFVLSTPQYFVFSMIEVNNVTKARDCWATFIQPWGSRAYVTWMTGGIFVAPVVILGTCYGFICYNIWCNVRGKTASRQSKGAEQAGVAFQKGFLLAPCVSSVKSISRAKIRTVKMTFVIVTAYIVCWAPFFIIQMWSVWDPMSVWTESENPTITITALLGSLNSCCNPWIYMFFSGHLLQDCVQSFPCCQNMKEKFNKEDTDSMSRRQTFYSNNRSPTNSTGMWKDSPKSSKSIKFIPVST

[5] = molecular target: Photoreceptor-specific nuclear receptor (Homo sapiens) (UniProt Q9Y5X4); experiment: NR2E3 agonist confirmation in cells, cell-based, luminescence, CHO-S two-hybrid (AID 624378;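 active = average inhibition above a cutoff equal to the mean inhibition of all tested compounds plus one SD, cut at about 70% in these data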;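 note: 0% = DMSO in NR2E3 cells and 100% = DMSO in cells lacking NR2E3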); conditions: CHO-S mammalian two-hybrid NR2E3-NCOR, luciferase luminescence; at 3.98 µM; stronger effect = higher value
Photoreceptor-specific nuclear receptor (Homo sapiens), sequence (Q9Y5X4 whole entry, looked up, the tested form may be a part): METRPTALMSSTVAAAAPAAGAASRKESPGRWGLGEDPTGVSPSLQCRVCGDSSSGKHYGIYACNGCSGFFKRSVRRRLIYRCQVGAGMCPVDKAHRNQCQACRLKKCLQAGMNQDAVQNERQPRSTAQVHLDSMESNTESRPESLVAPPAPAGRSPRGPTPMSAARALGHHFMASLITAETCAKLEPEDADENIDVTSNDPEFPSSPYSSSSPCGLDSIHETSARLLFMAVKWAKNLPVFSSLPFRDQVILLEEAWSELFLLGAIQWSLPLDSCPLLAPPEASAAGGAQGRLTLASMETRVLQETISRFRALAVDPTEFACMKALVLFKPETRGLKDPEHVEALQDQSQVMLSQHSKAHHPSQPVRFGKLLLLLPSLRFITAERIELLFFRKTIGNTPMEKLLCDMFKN

[6] = GAL4-VP16 reporter modulators, confirmation, counter-screen for NR2E3 agonist project, cell-based, luminescence, CHO-S, high throughput (AID 624379;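 active = mean inhibition above a cutoff equal to the average over all tested compounds plus one standard deviation, cut at about 70% in these data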;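 note: luciferase from a UAS reporter driven by GAL4-VP16 transactivation; 0% = DMSO with VP16-transfected cells and 100% = DMSO with cells lacking VP16; higher means less reporter light so more repression of VP16 activity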); conditions: CHO-S GAL4-VP16 luciferase reporter, at 3.98 µM, stronger effect = higher value
[7] = growth loss of phage-infected RecBCD+ E. coli, confirmation, RecBCD inhibitor project, absorbance, E. coli V66, T4 gene 2 phage (AID 651982;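 active = mean inhibition over triplicates exceeding the hit threshold derived in the original primary screen, cut at about 11% in these data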); conditions: E. coli V66 + T4 2- phage, growth OD; at 11.9 µM; stronger effect = higher value
[8] = E. coli viability inhibition, counter-screen for RecBCD inhibitor project, absorbance, high throughput (AID 651983; in the data active = inhibition above about 20%;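 note: E. coli strain V66 grown with compound alone and no phage infection; 0% = bacteria with DMSO vehicle only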); conditions: absorbance (OD) growth, at 11.9 µM, stronger effect = higher value
[9] = growth loss of phage-infected AddAB-carrying E. coli, confirmation, counter-screen for RecBCD inhibitor project, absorbance, E. coli V3065, T4 phage (AID 651984;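 active = mean inhibition above the solvent-only control wells' mean plus 3 SD, cut at about 22% in these data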;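 note: higher means less bacterial growth from phage killing when AddAB is blocked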); conditions: E. coli expressing H. pylori AddAB + T4 phage, OD growth; at 11.9 µM; stronger effect = higher value; gene 2 mutant T4, recBCD-deleted host
[10] = molecular target: Platelet-activating factor acetylhydrolase (Homo sapiens) (UniProt Q13093); experiment: pPAFAH (PLA2G7) enzyme inhibitors, confirmation, biochemical, fluorescence polarization, human (AID 463230;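 active = mean inhibition of the triplicate above the hit cutoff set for the earlier primary screen, cut at about 25% in these data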;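 note: 0% = enzyme with DMSO and 100% = wells lacking pPAFAH enzyme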); conditions: recombinant pPAFAH, FP-Rh probe fluorescence polarization; at 3.39 µM; stronger effect = higher value
Platelet-activating factor acetylhydrolase (Homo sapiens), sequence (Q13093 whole entry, looked up): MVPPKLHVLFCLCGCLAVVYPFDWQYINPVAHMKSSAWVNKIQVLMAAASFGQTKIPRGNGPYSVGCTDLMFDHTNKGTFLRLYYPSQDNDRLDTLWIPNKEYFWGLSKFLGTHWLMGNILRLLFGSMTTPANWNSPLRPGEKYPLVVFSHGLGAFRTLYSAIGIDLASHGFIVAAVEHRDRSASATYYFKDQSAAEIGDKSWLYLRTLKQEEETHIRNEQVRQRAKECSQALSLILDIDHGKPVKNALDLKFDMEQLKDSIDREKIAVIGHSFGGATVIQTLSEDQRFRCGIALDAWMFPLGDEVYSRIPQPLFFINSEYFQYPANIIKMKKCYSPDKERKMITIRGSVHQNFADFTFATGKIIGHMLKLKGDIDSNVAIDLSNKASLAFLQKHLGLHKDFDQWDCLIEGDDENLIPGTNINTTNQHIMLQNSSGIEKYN

[11] = molecular target: Protein-arginine deiminase type-4 (Homo sapiens) (UniProt Q9UM07); experiment: human PAD4 inhibitors, confirmation, biochemical, fluorescence polarization (AID 488796;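 active = mean inhibition across replicates above the hit cutoff set by the earlier primary screen, cut at about 15% in these data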;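 note: inhibitors block active-site labeling by the probe so polarization falls; 0% = PAD4 with probe and DMSO and 100% = probe without PAD4 enzyme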); conditions: recombinant PAD4, RCA probe fluorescence polarization; at 6.36 µM; stronger effect = higher value
Protein-arginine deiminase type-4 (Homo sapiens), sequence (Q9UM07 whole entry, looked up): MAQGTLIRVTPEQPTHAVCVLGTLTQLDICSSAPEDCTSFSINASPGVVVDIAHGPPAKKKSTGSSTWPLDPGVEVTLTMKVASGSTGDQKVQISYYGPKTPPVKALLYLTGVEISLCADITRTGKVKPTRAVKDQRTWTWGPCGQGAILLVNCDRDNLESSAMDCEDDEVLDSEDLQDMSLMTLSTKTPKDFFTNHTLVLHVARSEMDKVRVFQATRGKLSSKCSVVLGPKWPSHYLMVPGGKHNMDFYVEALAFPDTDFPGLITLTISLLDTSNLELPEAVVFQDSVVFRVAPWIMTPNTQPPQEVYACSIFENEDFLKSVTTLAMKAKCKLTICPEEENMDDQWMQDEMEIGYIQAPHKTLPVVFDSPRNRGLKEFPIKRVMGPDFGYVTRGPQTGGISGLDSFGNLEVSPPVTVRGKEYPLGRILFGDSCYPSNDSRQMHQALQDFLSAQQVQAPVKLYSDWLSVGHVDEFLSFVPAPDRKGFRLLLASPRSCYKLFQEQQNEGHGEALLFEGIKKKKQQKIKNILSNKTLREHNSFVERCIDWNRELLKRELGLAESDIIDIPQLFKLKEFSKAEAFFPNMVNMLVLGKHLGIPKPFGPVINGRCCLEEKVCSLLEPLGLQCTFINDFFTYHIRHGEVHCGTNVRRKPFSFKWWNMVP

[12] = molecular target: Serine protease HTRA1 (Homo sapiens) (UniProt Q92743); experiment: HTRA1 protease inhibitors, retest, confirmation, biochemical, fluorescence polarization (AID 540248;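 active = mean inhibition over three repeats above a set limit taken from the earlier primary screen, cut at about 37% in these data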;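 note: 0% = HTRA1 with DMSO and 100% = wells lacking HTRA1; inhibitors block probe binding so polarization drops and inhibition rises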); conditions: recombinant HTRA1, FP-rhodamine activity-based probe, at 5.96 µM, stronger effect = higher value
[13] = Gal4-VP16 luciferase reporter inhibitors, counter-screen for COUP-TFII antagonist project, cell-based, luminescence, HEK293 (AID 687007; in the data active = inhibition above about 13%); conditions: at 8.5 µM, stronger effect = higher value
[14] = molecular target: COUP transcription factor 2 (Homo sapiens) (UniProt P24468); experiment: NR2F2 transcriptional activity inhibitors, confirmation, cell-based, luciferase reporter, HEK293, triplicate (AID 687008;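 active = mean inhibition over three repeats above a set limit taken from the earlier primary screen, cut at about 38% in these data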;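 note: 100% = cells given the luciferase reporter alone without the COUP-TF2 vector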); conditions: HEK293 NGFI-A luciferase reporter, luminescence; at 8.5 µM; stronger effect = higher value
COUP transcription factor 2 (Homo sapiens), sequence (P24468 whole entry, looked up): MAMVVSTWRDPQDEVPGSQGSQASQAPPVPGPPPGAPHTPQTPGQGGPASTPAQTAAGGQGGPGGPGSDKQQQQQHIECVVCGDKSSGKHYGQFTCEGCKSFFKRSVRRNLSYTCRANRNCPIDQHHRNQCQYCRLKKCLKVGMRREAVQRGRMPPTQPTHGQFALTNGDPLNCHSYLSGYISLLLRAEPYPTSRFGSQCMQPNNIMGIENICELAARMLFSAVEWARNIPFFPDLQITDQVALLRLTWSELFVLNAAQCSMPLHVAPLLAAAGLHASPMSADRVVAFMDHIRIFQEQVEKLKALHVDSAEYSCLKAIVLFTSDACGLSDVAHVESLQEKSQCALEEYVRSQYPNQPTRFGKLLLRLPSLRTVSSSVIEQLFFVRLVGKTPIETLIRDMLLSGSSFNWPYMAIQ

N#C/C(=C\c1ccc(N2CCOCC2)o1)C(=O)N1CCOCC1
inhibition [1]: 14.7%
inhibition [2]: 8.42%

NC(=O)c1c(Nc2nc3c(F)cccc3s2)sc2c1CCCC2
inhibition [1]: 12.7%
inhibition [2]: 5.16%

CCCc1nc(SCC(=O)Nc2ccc(S(=O)(=O)N(C)C)cc2)c2ccccc2n1
inhibition [1]: 6.74%
inhibition [2]: 21.9%

COc1ccc(NS(=O)(=O)c2ccc(Oc3c(C#N)cccc3C#N)cc2)cc1
activation [3]: 17.5%
activation [4]: 13.7%
inhibition [5]: 94.9% (active)
inhibition [6]: 88% (active)

CN(C)c1ccc(/C=C2\NC(=S)N(Cc3ccccc3)C2=O)cc1
inhibition [1]: 135% (active)
inhibition [2]: 24.2% (active)

Cc1c(-c2cccc(Cl)c2)nc2ccccc2c1C(=O)OCC(=O)N(C)C1CCS(=O)(=O)C1 (configuration not stated)
inhibition [1]: 16.9% (active)
inhibition [2]: 14.1%

O=C(CCc1ccc(S(=O)(=O)N2CCOCC2)cc1)Nc1ccc2ccccc2c1
inhibition [1]: 8.6%
inhibition [2]: 13.4%

Cc1nn(C)cc1C(=O)c1ccccc1
inhibition [1]: 3.52%
inhibition [2]: 5.03%

CCOc1cc2c(Cl)ncnc2c(OCC)c1OCC
inhibition [1]: 4.73%
inhibition [2]: 6.67%

Oc1ccc(-c2onc3ccc(Cl)cc23)cc1
inhibition [1]: 101% (active)
inhibition [2]: 12.7%

CCN1CCCC1CNc1ncnc2c1[nH]c1ccc(F)cc12 (configuration not stated)
inhibition [1]: 3.64%
inhibition [2]: 8.81%

CS(=O)(=O)N(Cc1ccccc1)c1ccc(C(=O)NN=C2CCCCCC2)cc1
inhibition [1]: 3.28%
inhibition [2]: 6.18%

Cn1c2ccccc2c2cc(/C=C(\NC(=O)c3ccccc3)C(=O)NCC(=O)O)ccc21
inhibition [1]: 17.3% (active)
inhibition [2]: 5.76%

Cc1cccc(-n2c(Cc3cc(=O)[nH]c(=O)[nH]3)nnc2SCC(=O)Nc2cccc(C(F)(F)F)c2)c1
inhibition [1]: 6.02%
inhibition [2]: 3.28%

CCN(CC)c1ccc2cc(C(N)=O)/c(=N\NC(=O)c3ccncc3)oc2c1
inhibition [1]: 85.5% (active)
inhibition [2]: 28.8% (active)

Cc1c(C(=O)Nc2cccc(-c3nnc4n3CCCCC4)c2)oc2ccccc12
inhibition [1]: 5.89%
inhibition [2]: 21.4%

CCOc1ccc(Cn2nnc(C(=O)Nc3ccc(OC)cc3OC)c2N)cc1
activation [3]: 16.4%
activation [4]: 14.5%
inhibition [7]: -0.29%
inhibition [8]: -0.35%
inhibition [9]: -1.47%

COc1cc(/C=C2/SC(=S)N(Cc3ccccc3)C2=O)cc(OC)c1O
activation [3]: 29.3% (active)
activation [4]: 38.2% (active)
inhibition [1]: 142% (active)
inhibition [2]: 19.6%

CCOC(=O)CC1C(=O)NCCN1c1nc2c(C)cccn2c(=O)c1/C=C1\SC(=S)N(C(C)CC)C1=O (configuration not stated)
inhibition [1]: 27.1% (active)
inhibition [2]: 41.5% (active)

CN(C)S(=O)(=O)c1cccc(-c2nn(-c3ccccc3)cc2/C=C2\SC(=S)N(CC(=O)O)C2=O)c1
inhibition [10]: 40.4% (active)
inhibition [11]: 2.15%

CC(C)C1N=C2c3ccccc3N=C(SCC(=O)c3ccc(O)c(O)c3)N2C1=O (configuration not stated)
inhibition [10]: 54.5% (active)
inhibition [12]: 57% (active)

Fc1ccc2[nH]c3c(N4CCSCC4)ncnc3c2c1
inhibition [1]: 7.91%
inhibition [2]: 49.2% (active)
inhibition [5]: 84.4% (active)
inhibition [6]: 63.2%
inhibition [13]: 4.31%
inhibition [14]: 48% (active)

CCc1ccc(CN(C)C(=O)CCc2nnc(-c3ccc(-c4ccccc4)cc3)o2)nc1
inhibition [10]: 11.8%

CC1(OC(=O)C2CCCC2)C(=O)C=C2C=C(c3ccc(C#N)cc3)OC=C2C1=O (configuration not stated)
inhibition [10]: 53.2% (active)

— PubChem BioAssay
